This is an account of results in PubChem BioAssay (EPA / NIEHS).

Inconclusive results are not listed. More than one record can exist for a structure, and the calls need not agree. The source made the active and inactive calls. How the source made its calls: active means hit-call score of the fitted dose curve at least 0.9, where 1 is the maximum; inconclusive means response in the unintended direction; inactive means score below 0.9.

For test [1], the target named is Cellular tumor antigen p53 (Homo sapiens) (UniProt P04637). Kind of test: TOX21_p53_BLA_p2_ratio: Tox21 HCT-116 p53 Agonism Beta-lactamase Assay, Ratio, Phase 2 (AID 2283592). The procedure, abridged: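 HCT116 p53-bla; 4000 cells/well; 5 h pre-incubation; cpd in DMSO, 217-fold dilution; 16 h 37C/5% CO2; CCF4-AM 2 h RT; Ex 405, Em 460/530 ratio; DMSO = baseline; positive fitting direction.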

The target is the same in test [2]. Kind of test: TOX21_p53_BLA_p3_ratio: Tox21 HCT-116 p53 Agonism Beta-lactamase Assay, Ratio, Phase 3 (AID 2283596). Summed up:
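HCT116 p53-bla cells (4000/well) given compound in DMSO (217-fold dilution) after 5 h, incubated 16 h at 37C. CCF4-AM substrate 2 h at room temperature; 460/530 nm emission ratio, gain fitted against DMSO.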

Test [3] can be described thus: TOX21_p53_BLA_p2_viability: Viability Assessment in the Tox21 HCT-116 p53 Agonism Beta-lactamase Assay, Phase 2 (AID 2283591).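 Further: compound exposure lasted 16 h at 37 °C; actives lower the ATP signal meaning cytotoxicity.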 Summed up: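 Cytotoxicity readout: CellTiter-Glo ATP luminescence, 30 min at room temperature, after the beta-lactamase read. Cells were HCT116 exposed 16 h at 37C to compounds pin-transferred at 217-fold dilution from DMSO stocks.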
Test [4] in a line: TOX21_p53_BLA_p3_viability: Viability Assessment in the Tox21 HCT-116 p53 Agonism Beta-lactamase Assay, Phase 3 (AID 2283593).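 Further: cells exposed to compound for 16 h before reading.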 Summed up: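 Cellular ATP was quantified by CellTiter-Glo luminescence, read after 30 min at room temperature. Beforehand, HCT116 cells (4000/well) received compound 5 h post-seeding, 217-fold diluted from DMSO, then incubated 16 h at 37C.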
Test [5] is described as follows: ATG_XTT_Cytotoxicity: Cytotoxicity Assessment in the Attagene TRANS-FACTORIAL HepG2 Assay (AID 2283584). Summed up: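 Cells: human HepG2, transiently transfected with MRTU reporter constructs. Exposure 24 h. Readout: XTT, cell number. Baseline/neg ctrl DMSO; loss-of-signal scored.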

Sequence of Cellular tumor antigen p53 (Homo sapiens) (P04637 whole entry, looked up): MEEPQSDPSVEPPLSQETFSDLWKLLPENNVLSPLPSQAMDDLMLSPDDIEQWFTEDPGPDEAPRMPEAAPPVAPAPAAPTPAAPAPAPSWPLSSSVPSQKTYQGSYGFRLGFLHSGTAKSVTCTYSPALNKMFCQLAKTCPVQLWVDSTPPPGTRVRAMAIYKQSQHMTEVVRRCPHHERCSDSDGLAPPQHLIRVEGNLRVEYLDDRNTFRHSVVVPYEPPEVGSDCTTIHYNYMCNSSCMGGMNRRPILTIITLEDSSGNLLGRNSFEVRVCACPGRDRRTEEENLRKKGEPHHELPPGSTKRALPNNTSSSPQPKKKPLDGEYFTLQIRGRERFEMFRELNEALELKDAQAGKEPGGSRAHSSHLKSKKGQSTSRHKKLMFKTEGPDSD

Regarding `OC[P+](CO)(CO)CO`, the outcome in test [1] and in test [2] was inactive.
For the compound `CCCCOC(=O)COC(=O)c1ccccc1C(=O)OCCCC`, the result in test [1] was inactive.
As to `C=C(C)C(=O)OCC(CC)CCCC` (stereo unspecified), the compound was classed as inactive in test [3], in test [1], in test [4] and in test [2].
Turning to `C#CCOC(=O)/C=C(C)/C=C/CC(C)CCCC(C)C` (stereo unspecified), the outcome in test [5] and in test [4] was inactive.
Consider `CC(C)(c1ccccc1)c1cc(-n2nc3ccccc3n2)c(O)c(C(C)(C)c2ccccc2)c1`, for which the compound was classed as inactive in test [3] and in test [1].
As to `O=C(NC(=O)c1c(F)cccc1F)Nc1cc(Cl)c(F)c(Cl)c1F`, the call in test [3], in test [1], in test [4] and in test [2] was inactive.
For the compound `Nc1ccc(Br)cc1`, the outcome in test [3], in test [1], in test [4] and in test [2] was inactive.
Turning to `c1ccc(-c2cccc(-c3ccccc3)c2)cc1`, the call in test [3], in test [1], in test [4] and in test [2] was inactive.
Regarding `O=NN1CCCCCC1`, the compound was called inactive in test [3], in test [1] and in test [2].
`O=C(Cc1ccccc1)OCCc1ccccc1`: the outcome in test [3] and in test [1] was inactive.
What is called AC50 is the concentration at which the activity in the assay is half-maximal. In the case of `c1ccc2c(c1)Oc1ccccc1O2`, the compound was called inactive in test [3], in test [1], in test [4] and in test [2]. For the same compound, the AC50 in test [2] was 86.4 µM (active).
For `CC(C)[N+](=O)[O-]`, the result in test [5], in test [1] and in test [2] was inactive.
